Experiment [1] in a line: Cell Viability - LYMP2-026 (AID 989).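 Note: cells exposed to compound for 24 h at 37 °C; nearly all actives have a fitted effect of over 50% in size.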 The source says: NIH Chemical Genomics Center [NCGC]
NIH Molecular Libraries Screening Centers Network [MLSCN]
National Institutes of Environmental Health Sciences [NIEHS]
National Toxicology Program [NTP]
We have developed a 1536-well cell-based assay for quantitative high throughput screening (qHTS) against a number of cell lines to determine in vitro cytotoxicity of small molecules. This particular assay uses a human lymphoblastoid cell line (LYMP2-026) purchased from Coriell Institute for Medical Research.
NCGC Assay Protocol Summary:
The CellTiter-Glo luminescent cell viability assay (Promega) is a homogeneous method to measure the number of viable cells in culture. The end point readout of this assay is based on quantitation of intracellular ATP, an indicator of metabolic activity, using the luciferase reaction. […]
Using the CellTiter-Glo luminescent cell viability assay, the amount of cellular ATP was measured in the lymphoblastoid cell line with complete culture medium following compound treatment for 24 hours. […] Library compounds were measured for their ability to cause acute toxicity in the cell line, as reflected by a decrease in intracellular ATP levels, in a concentration-dependent manner. […] AC50 values were determined from concentration-response data modeled with the standard Hill equation. […]
8. Detection; Luminescence; Viewlux plate reader […]

Experiment [2] can be described thus: Cell Viability - LYMP1-002 - Assay at 24 hr (AID 993). The gist of the method: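 Cells plated 2500/well, 5 hr 37 C; compounds added, 24 hr 37 C; CellTiter-Glo added, 30 min RT; luminescence read. Tetraoctylammonium bromide positive control. Hill-equation AC50.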
The nature of experiment [3]: Cell Viability - LYMP1-002 - Assay at 40 hr (AID 994). Note: nearly all actives have a fitted effect of over 60% in size. The gist of the method:
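Luminescent ATP signal served as the viability readout, with decreases taken as toxicity. Cells were treated with compounds across a concentration range for 40 hours at 37 C, and AC50 values came from standard Hill modeling.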

Experiment [4] has as its target Alpha-galactosidase A (Homo sapiens) (UniProt P06280). The experiment is described as follows: Counterscreen for Glucocerebrosidase Inhibitors: qHTS Assay for Human alpha-Galactosidase at pH 4.5 (AID 992). An outline of the steps: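 Enzyme at 2 nM final was combined with compound (0.7 nM to 77 uM) and 80 uM 4-methylumbelliferyl alpha-D-galactopyranoside in 50 mM citric acid, 0.005% Tween-20, pH 4.5. After 20 min at room temperature, fluorescence was read (Ex 365/Em 440 nm); AC50 came from Hill fits.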

Experiment [5] deals with alpha-glucosidase (Oryza sativa, rice) (UniProt Q653V4). As to the kind of experiment: Counterscreen for Glucocerebrosidase Inhibitors: qHTS Assay for Rice alpha-Glucosidase at pH 5.0 (AID 997). The gist of the method:
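Rice alpha-glucosidase (4 nM final) with 400 uM 4-methylumbelliferyl-alpha-D-glucopyranoside in citrate buffer pH 5.0, 20 min at room temperature, stopped at pH 10; fluorescence 365/440 nm, compounds 0.7 nM–77 uM, AC50 from Hill fits.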

Experiment [6] addresses DNA repair nuclease/redox regulator APEX1 (Homo sapiens) (UniProt P27695). The experiment is described as follows: qHTS Validation Assay for Inhibitors of the Human Apurinic/apyrimidinic Endonuclease 1 (APE1) (AID 1705;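 note: TAMRA fluorescence gain over two minutes as APE1 cuts a quenched THF abasic duplex; series mostly up to about 57 µM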). The gist of the method:
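Fluorogenic double-stranded THF abasic-site substrate (5'-TAMRA/3'-BHQ-2), 50 nM final. Enzyme preincubated with compound 15 min at room temperature, then substrate added. Kinetic fluorescence (ex 525/em 598 nm) read three times at 60 s intervals; activity taken as third-minus-first read difference.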

Experiment [7] is described as follows: Counterscreen for APE1 Inhibitors: Fluorescent Dye Displacement Validation Assay (AID 1707). An outline of the steps: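 Thiazole Orange displacement from dsDNA: 250 nM ThO with 50 nM TAMRA-labelled abasic-site (tetrahydrofuran) duplex in 50 mM Tris-HCl pH7.5, 50mM NaCl, 2 mM MgCl2, 0.01% Tween-20. Loss of endpoint fluorescence (ex 480 nm, em 540 nm) flags DNA binders.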

Experiment [8] concerns the target Endonuclease 4 (Escherichia coli (strain K12)) (UniProt P0A6C1). As to the kind of experiment: Counterscreen for APE1 Inhibitors: qHTS Validation Assay for Inhibitors of Endonuclease IV (AID 1708). The gist of the method:
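qHTS concentration-response format; LOPAC1280 tested under APE1-screen conditions. 2 nM enzyme, 15 min compound preincubation at RT, then 50 nM TAMRA/BHQ-2 abasic substrate; kinetic fluorescence read, three reads at 60 s intervals.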

Experiment [9] can be described thus: qHTS for differential inhibitors of proliferation of Plasmodium falciparum line 7G8 (AID 1815).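 Note: parasite growth measured after three days of incubation.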

Records with an inconclusive call do not appear. The source made the active and inactive calls. Calls come from the whole dose curve; as a rule, active = well fitted curve in the direction sought with a large enough effect; inconclusive = small, poorly fitted or top-dose-only effect, or another doubt; inactive = no such curve, though single readings can be large; an effect the other way counts as inactive or inconclusive.

The record followed here is PubChem BioAssay (NCATS).

Chain of Alpha-galactosidase A (Homo sapiens) (P06280 whole entry, looked up): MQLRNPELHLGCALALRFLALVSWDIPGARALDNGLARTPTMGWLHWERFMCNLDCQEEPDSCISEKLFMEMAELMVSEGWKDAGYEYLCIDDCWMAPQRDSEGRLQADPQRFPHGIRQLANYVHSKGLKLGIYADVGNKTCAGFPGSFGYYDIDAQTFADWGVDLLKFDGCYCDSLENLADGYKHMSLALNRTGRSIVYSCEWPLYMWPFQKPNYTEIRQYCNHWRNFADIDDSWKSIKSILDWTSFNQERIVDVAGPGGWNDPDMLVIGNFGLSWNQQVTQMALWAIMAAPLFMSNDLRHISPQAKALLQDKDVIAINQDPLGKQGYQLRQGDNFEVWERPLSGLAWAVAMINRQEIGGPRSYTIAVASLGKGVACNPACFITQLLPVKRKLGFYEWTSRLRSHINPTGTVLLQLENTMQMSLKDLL
Chain of DNA repair nuclease/redox regulator APEX1 (Homo sapiens) (P27695 whole entry, looked up): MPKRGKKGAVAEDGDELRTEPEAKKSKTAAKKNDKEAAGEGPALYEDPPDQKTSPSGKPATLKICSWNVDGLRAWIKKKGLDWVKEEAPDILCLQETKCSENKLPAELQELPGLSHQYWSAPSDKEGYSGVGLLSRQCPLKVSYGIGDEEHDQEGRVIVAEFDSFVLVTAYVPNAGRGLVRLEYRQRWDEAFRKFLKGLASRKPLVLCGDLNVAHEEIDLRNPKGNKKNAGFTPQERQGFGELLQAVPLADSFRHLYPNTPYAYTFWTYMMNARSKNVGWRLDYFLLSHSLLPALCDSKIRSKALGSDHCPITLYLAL

With `Cc1cc(O)c2c(c1)C(=O)c1cccc(O)c1C2=O`, the result in experiment [1], in experiment [2] and in experiment [3] was inactive.
Consider `COc1ccc2c(c1OC)C(=O)OC2[C@H]1c2c(cc3c(c2OC)OCO3)CCN1C` (stereo not given in full), for which the compound was classed as inactive in experiment [4] and in experiment [5].
Regarding `CN(C)CC[C@H](c1ccc(Cl)cc1)c1ccccn1`, in [5], the compound was classed as inactive.
In the case of `N=c1ccn2c(n1)O[C@H]1[C@@H](O)[C@@H](CO)O[C@H]12`, the result in [6], in experiment [7], in experiment [8] and in [9] was inactive.
